This note sets out measurements from the supplement of paper PMC6522484.

Structures are written as SMILES. ± gives the standard deviation of the averaged measurements.

Assay [1] deals with DLD1. The experiment in a line: cell viability (CellTiter-Glo) relative to plate median (fraction of plate median); higher = more viable cells. The note with it: 5 µM; treatment time 24 h; reporter: 7TFP. The gist of the method:
(§1)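 Stable lentiviral TCF/Wnt firefly luciferase reporters (7TFP or TCF4/Wnt) were present in the colorectal cancer cell lines used. These cells received library compounds at a final 5 µM for 24 h, and parallel plates were read for firefly luciferase or CellTiterGlo luminescence. Each well was normalised to the plate median, and the value reported is the mean of two independent replicates.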
For orientation: ATP-based viability assays read luminescence as a measure of living cells.

The next assay has as its system HCT116. The description is as above. Particulars: 5 µM; treatment time 24 h; reporter: TCF4/Wnt. The gist of the method:
as §1

Assay [2] has as its system SW480. The assay is described as above. Particulars: 5 µM; treatment time 24 h; reporter: 7TFP. The gist of the method: as §1
The test system of assay [3] is DLD1. Nature of the assay: TCF/Wnt firefly luciferase reporter signal relative to plate median (fraction of plate median); higher = higher Wnt reporter signal. Particulars: 5 µM; treatment time 24 h; reporter: 7TFP. The gist of the method: as §1
On the technique in general: Reporter assays use an easily measured gene product as a stand-in for the process of interest.

For assay [4], the system named is SW480. The description is as above. The note with it: 5 µM; treatment time 24 h; reporter: 7TFP. The gist of the method: as §1

Turning to `O=c1c(O)c(-c2ccc(O)c(O)c2)oc2cc(O)ccc12`, the cell viability in the assay on DLD1 [1] was 0.989 ± 0.073; in the assay with HCT116, 0.948 ± 0.028; in the assay on SW480 [2], 0.969 ± 0.019. For the same compound, the figures for the “TCF/Wnt firefly luciferase reporter signal” value in the assay on DLD1 [3] and in the assay with SW480 [4] were 1.01 ± 0.097 and 0.923 ± 0.11, respectively.
On to `CO[C@H]1C[C@H](O[C@H]2[C@H](C)[C@@H](O[C@@H]3O[C@H](C)C[C@H](N(C)C)[C@H]3O)[C@@H](C)C[C@@]3(CO3)C(=O)[C@H](C)[C@@H](O)[C@@H](C)[C@@H](C)OC(=O)[C@@H]2C)O[C@@H](C)[C@@H]1O`, for which the cell viability in the assay on DLD1 [1] was 0.97 ± 0.0028; in the assay with HCT116, 0.91 ± 0.087; in the assay on SW480 [2], 0.915 ± 0.05. Besides, the entries for the “TCF/Wnt firefly luciferase reporter signal” value with DLD1 [3] and in the assay with SW480 [4] were 0.869 ± 0.05 and 1.05 ± 0.1, respectively.
The like results for `CC(C)CCC[C@@H](C)[C@H]1CC[C@H]2[C@@H]3CC=C4C[C@@H](O)CC[C@]4(C)[C@H]3CC[C@]12C` were, in that order, 1.03 ± 0.067, 1 ± 0.11, 1.015 ± 0.0071, 1.05 ± 0.081 and 1.04 ± 0.042.
On to `COc1c(CC(=O)c2cc3c(cc2O)OC(C)(C)C(O)C3)ccc2c1C=CC(C)(C)O2` (stereo not given), for which the cell viability worked out at 1.02 ± 0.03 in the assay with DLD1 [1], 1.02 ± 0.035 with HCT116 and 0.911 ± 0.021 with SW480 [2]. In addition, the “TCF/Wnt firefly luciferase reporter signal” value in the assay with DLD1 [3] came out at 0.941 ± 0.039; in the assay with SW480 [4], 0.929 ± 0.08.
The like results for `Nc1nc2[nH]cnc2c(=S)[nH]1` were, in that order, 0.706 ± 0.016, 0.761 ± 0.037, 0.828 ± 0.11, 0.752 ± 0.033 and 0.799 ± 0.025.
`CC1(C)O[C@H]2CC(=O)OC[C@]23[C@H]2CC[C@@]4(C)[C@H](c5ccoc5)OC(=O)[C@H]5O[C@]54[C@]2(C)C(=O)C[C@@H]13`: the cell viability with DLD1 [1] was found to be 1.01 ± 0.045; with HCT116, 1.07 ± 0.064; in the assay on SW480 [2], 1.05 ± 0.05. For the same compound, the “TCF/Wnt firefly luciferase reporter signal” value was found to be 0.944 ± 0.03 in the assay with DLD1 [3] and 0.98 ± 0.099 in the assay with SW480 [4].
`Clc1ccc(COC(Cn2ccnc2)c2ccc(Cl)cc2Cl)cc1` (stereo not given): the values for the cell viability in the assay with DLD1 [1], in the assay with HCT116 and in the assay with SW480 [2] were 0.944 ± 0.11, 0.972 ± 0.0085 and 0.99 ± 0.029, respectively. The “TCF/Wnt firefly luciferase reporter signal” value in the assay on DLD1 [3] was 0.936 ± 0.13; with SW480 [4], 1.03 ± 0.074.
The like results for `CC[N+](C)(C)c1cccc(O)c1` were, in that order, 0.956 ± 0.091, 0.984 ± 0.013, 0.908 ± 0.041, 0.92 ± 0.14 and 0.915 ± 0.044.
`CC(C)CCC[C@@H](C)[C@H]1CC[C@H]2[C@@H]3C[C@@H](O)[C@@]4(O)C[C@@H](O)CC[C@]4(C)[C@H]3CC[C@]12C` [CHOLESTAN-3beta,5alpha,6beta-TRIOL]: the values for the cell viability in the assay with DLD1 [1], in the assay on HCT116 and in the assay with SW480 [2] were 0.991 ± 0.041, 0.924 ± 0.083 and 0.967 ± 0.016, respectively. Also, the “TCF/Wnt firefly luciferase reporter signal” value with DLD1 [3] is 0.9 ± 0.086; with SW480 [4] it was 0.891 ± 0.076.
Taken in the same sequence, the figures for `CC1=C(/C=C/C(C)=C/C=C/C(C)=C/C=C/C=C(C)/C=C/C=C(C)/C=C/C(=O)[C@]2(C)C[C@@H](O)CC2(C)C)C(C)(C)C[C@H](O)C1` were 0.98 ± 0.057, 0.966 ± 0.1, 0.997 ± 0.033, 0.947 ± 0.058 and 1 ± 0.051.
The like results for `CNC[C@H](O)c1cccc(O)c1` were, in that order, 1.02 ± 0.033, 1.09 ± 0.064, 0.955 ± 0.062, 1.02 ± 0.13 and 1.075 ± 0.0071.
Taken in the same sequence, the figures for `CCOC(=O)c1c(C)cc(OC)cc1O` were 0.947 ± 0.033, 0.908 ± 0.03, 0.954 ± 0.066, 0.874 ± 0.021 and 1.04 ± 0.064.
`Cc1c(N(C)C)c(=O)n(-c2ccccc2)n1C`: the results for the cell viability in the assay with DLD1 [1], with HCT116 and in the assay on SW480 [2] were 0.898 ± 0.025, 0.981 ± 0.13 and 0.991 ± 0.069, respectively. The “TCF/Wnt firefly luciferase reporter signal” value with DLD1 [3] amounted to 1.1 ± 0.028; in the assay with SW480 [4], 0.821 ± 0.057.
On to `Cc1cccc(C)c1OCC(C)N` (stereo not given), for which the cell viability amounted to 0.988 ± 0.059 with DLD1 [1], 0.983 ± 0.12 with HCT116 and 1.06 in the assay with SW480 [2]. Moreover, the “TCF/Wnt firefly luciferase reporter signal” value turned out to be 1.19 ± 0.078 with DLD1 [3] and 1.05 ± 0.1 in the assay on SW480 [4].
For the compound `CCOC(=O)C(C)(C)Oc1ccc(Cl)cc1`, the cell viability was 1.01 ± 0.021 with DLD1 [1], 0.981 ± 0.0071 with HCT116 and 0.971 ± 0.055 with SW480 [2]. Moreover, the results for the “TCF/Wnt firefly luciferase reporter signal” value with DLD1 [3] and with SW480 [4] were 1.24 ± 0.021 and 1.04 ± 0.035, respectively.
Taken in the same sequence, the figures for `C[C@@H]1O[C@@H](O[C@H]2[C@H](Oc3cc(O)c4c(c3)O[C@H](c3ccc(O)cc3)CC4=O)O[C@H](CO)[C@@H](O)[C@@H]2O)[C@H](O)[C@H](O)[C@H]1O` were 1.07 ± 0.042, 0.916 ± 0.11, 0.975 ± 0.02, 0.992 ± 0.24 and 1.01 ± 0.16.
Regarding `CN[C@@H]1[C@@H](O)[C@@H](O[C@@H]2[C@@H](O)[C@H](O[C@H]3OC(CN)=CC[C@H]3N)[C@@H](N)C[C@H]2N)OC[C@]1(C)O`, the results for the cell viability with DLD1 [1], with HCT116 and in the assay on SW480 [2] were 1.04, 0.9635 ± 0.0092 and 1.07 ± 0.042, respectively. Further, the “TCF/Wnt firefly luciferase reporter signal” value was determined as 0.933 ± 0.17 in the assay on DLD1 [3] and 0.97 ± 0.085 in the assay with SW480 [4].
The like results for `C=C1c2c(Cl)ccc(O)c2C(=O)C2=C(O)[C@]3(O)C(=O)C(C(N)=O)=C(O)[C@@H](N(C)C)[C@@H]3[C@@H](O)[C@H]12.O=C(O)c1cc(S(=O)(=O)O)ccc1O` were, in that order, 1.05 ± 0.021, 1.02 ± 0.042, 1.005 ± 0.0071, 1.05 ± 0.25 and 0.893 ± 0.062.
As to `COc1cc(C)cc2ccc(-c3ccc4c(c3O)[C@@H](C)N[C@H](C)C4)c(O)c12`, the cell viability was 1.17 ± 0.19 with DLD1 [1], 1.04 ± 0.077 with HCT116 and 1.05 ± 0.021 in the assay on SW480 [2]. In addition, the “TCF/Wnt firefly luciferase reporter signal” value in the assay with DLD1 [3] stood at 1.05; in the assay with SW480 [4], 1.015 ± 0.0071.
The like results for `C[C@@H]1CC(=O)c2c(ccc3c2C(=O)c2cccc(O)c2C3=O)C1` [Ochromycinone (Isoform A, compound ID 7490)] were, in that order, 1.06 ± 0.078, 1.005 ± 0.0071, 1.02 ± 0.072, 1 ± 0.023 and 0.997 ± 0.32.
Turning to `CCCCC(=O)N(Cc1ccc(-c2ccccc2-c2nnn[nH]2)cc1)[C@H](C(=O)O)C(C)C`, the cell viability was 0.908 ± 0.081 in the assay with DLD1 [1], 0.988 ± 0.17 with HCT116 and 1 ± 0.054 in the assay on SW480 [2]. Further, the “TCF/Wnt firefly luciferase reporter signal” value in the assay on DLD1 [3] was 0.985 ± 0.078; in the assay on SW480 [4], 0.919 ± 0.09.
`Nc1c2ccccc2nc2ccccc12`: the cell viability in the assay on DLD1 [1] was determined as 0.942 ± 0.071; in the assay on HCT116, 0.919 ± 0.11; in the assay on SW480 [2], 1.03 ± 0.021. Besides, the “TCF/Wnt firefly luciferase reporter signal” value is 1.52 ± 0.54 in the assay on DLD1 [3] and 1.01 ± 0.13 with SW480 [4].
As for `CCCCC(=O)O[C@]1(C(=O)CO)CC[C@H]2[C@@H]3CCC4=CC(=O)CC[C@]4(C)[C@H]3[C@@H](O)C[C@@]21C`, the cell viability in the assay with DLD1 [1] was 0.981 ± 0.084; in the assay on HCT116 it was 1.02 ± 0.11; in the assay on SW480 [2], 0.96 ± 0.013. In addition, the entries for the “TCF/Wnt firefly luciferase reporter signal” value with DLD1 [3] and with SW480 [4] were 1.02 ± 0.11 and 0.997 ± 0.061, respectively.
Turning to `CC(=O)OCC(OC(C)=O)C(OC(C)=O)C(OC(C)=O)C(OC(C)=O)C(COC(C)=O)OC(C)=O` (stereo not given), the cell viability with DLD1 [1] was found to be 1.06 ± 0.071; in the assay on HCT116, 1 ± 0.066; in the assay with SW480 [2] it was 1.045 ± 0.0071. The “TCF/Wnt firefly luciferase reporter signal” value is 0.987 ± 0.047 in the assay on DLD1 [3] and 0.96 ± 0.037 with SW480 [4].
The like results for `O=C1NC(Cc2ccc(O)cc2)C(=O)NC1Cc1ccc(O)cc1` (stereo not given) [Cyclo(tyrosyltyrosyl)] were, in that order, 0.902 ± 0.091, 0.942 ± 0.11, 0.953 ± 0.011, 1.04 ± 0.057 and 0.98 ± 0.023.
The like results for `C#C[C@]1(O)CC[C@H]2[C@@H]3CCC4=C(CCC(=O)C4)[C@H]3CC[C@@]21C` were, in that order, 0.905 ± 0.022, 0.974 ± 0.14, 0.913 ± 0.014, 1.07 ± 0.13 and 1.07 ± 0.057.
The like results for `CC[C@@H]1C(=O)OC[C@@H]1Cc1cncn1C` were, in that order, 1.015 ± 0.0071, 0.953 ± 0.067, 0.992 ± 0.012, 1.18 ± 0.05 and 1.16 ± 0.16.
For `O=C1c2ccccc2C(=O)c2c(Cl)cccc21` [Chloro-Anthraquinone], the cell viability with DLD1 [1] was determined as 1.01 ± 0.027; in the assay with HCT116, 0.993 ± 0.024; with SW480 [2], 0.974 ± 0.017. For the same compound, the entries for the “TCF/Wnt firefly luciferase reporter signal” value with DLD1 [3] and in the assay with SW480 [4] were 1.03 ± 0.16 and 0.944 ± 0.14, respectively.
